This passage reports Potency and outcome results from PubChem BioAssay (Tox21).

Structures are written as SMILES. Inconclusive results are not listed. Active and inactive are the calls of the source. Unless noted, the call rests on the fitted dose curve; in most records, active means well fitted curve in the direction sought with a large enough effect in the repeat runs; inconclusive means weak or mixed curves; inactive means no such curve, though single readings can be large; an effect the other way counts as inactive or inconclusive.

The nature of experiment [1]: qHTS assay to identify small molecule antagonists of the glucocorticoid receptor (GR) signaling pathway - cell viability counter screen (AID 720693). Further: nearly all actives have a fitted effect of over 55% in size.
A short description of experiment [2]: qHTS assay for identifying genotoxic compounds that show differential cytotoxicity against isogenic chicken DT40 cell lines with known DNA damage response pathways - wild type cell line (AID 743012). Further: nearly all actives have a fitted effect of over 60% in size. Further: potency means the concentration at half of the fitted maximal effect. The procedure, abridged:
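Quantitative HTS on parental DT40 cells: 40 h compound treatment at 37 C/5% CO2, with viability then determined by CellTiter-Glo luminescence. Values serve as the DNA repair-proficient reference for differential cytotoxicity.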

A short description of experiment [3]: qHTS assay for identifying genotoxic compounds that show differential cytotoxicity against isogenic chicken DT40 cell lines with known DNA damage response pathways - Rev3 mutant cell line (AID 743014). Further: nearly all actives have a fitted effect of over 55% in size. Further: potency means the concentration at half of the fitted maximal effect. Background: qHTS replaces the single test concentration by a dilution series.
Experiment [4] can be described thus: qHTS assay for identifying genotoxic compounds that show differential cytotoxicity against isogenic chicken DT40 cell lines with known DNA damage response pathways - Rad54/Ku70 mutant cell line (AID 743015). Further: nearly all actives have a fitted effect of over 60% in size. Further: potency means the concentration at half of the fitted maximal effect.
The nature of experiment [5]: qHTS assay to identify small molecule antagonists of the androgen receptor (AR) signaling pathway - cell viability counter screen (AID 743033; further: nearly all actives have a fitted effect of over 45% in size).
Experiment [6] in a line: qHTS assay to identify small molecule antagonists of the androgen receptor (AR) signaling pathway using the MDA cell line - cell viability counter screen (AID 743041; further: nearly all actives have a fitted effect of over 45% in size). In short, it runs like this: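 Cells were plated at 3,000 per well and left 5 h. Compounds in DMSO were then pinned in, followed by R1881. After 16 h at 37C, CellTiter-Fluor fluorescence gave viability.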

Experiment [7] in a line: qHTS assay to identify small molecule antagonists of the estrogen receptor alpha (ER-alpha) signaling pathway - cell viability counter screen (AID 743074; calls by dose curve;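 further: HEK293 cells carrying ER-alpha-UAS-bla reporter stimulated with 17beta-estradiol; nearly all actives have a fitted effect of over 45% in size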).
For experiment [8], the target named is Estrogen receptor (Homo sapiens) (UniProt P03372). As to the kind of experiment: qHTS assay to identify small molecule agonists of the estrogen receptor alpha (ER-alpha) signaling pathway (AID 743075; calls by dose curve;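 further: HEK293 GripTite cells with ER-alpha and UAS-driven beta-lactamase reporter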).
For experiment [9] the target is unchanged. The experiment can be described thus: qHTS assay to identify small molecule agonists of the estrogen receptor alpha (ER-alpha) signaling pathway using the BG1 cell line (AID 743079). Further: nearly all actives have a fitted effect of over 20% in size. As to conditions: BG1Luc4E2 cells, ERE-luciferase agonist, 22 h; activation: at 70.3 µM (top of the series).
Experiment [10] in a line: qHTS assay to identify small molecule antagonists of the estrogen receptor alpha (ER-alpha) signaling pathway using the BG1 cell line (AID 743080; calls by dose curve;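 further: BG1 cells stimulated with 17beta-estradiol alongside compound; nearly all actives have a fitted effect of over 25% in size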). In short, it runs like this:
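BG1-Luc-4E2 cells (endogenous full-length ER-alpha, 4xERE luciferase) hormone-starved 5 days in charcoal-stripped FBS, plated 4,000/well for 24 h, then compound plus 17beta-estradiol for 21.5 h at 37 C; ONE-Glo luminescence read.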

Experiment [11] is described as follows: qHTS assay to identify small molecule antagonists of the estrogen receptor alpha (ER-alpha) signaling pathway using the BG1 cell line - cell viability counter screen (AID 743081).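 Further: compound given together with 17beta-estradiol as the ER stimulus; nearly all actives have a fitted effect of over 45% in size.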
A further experiment addresses Aromatase (Homo sapiens) (UniProt P11511). The experiment can be described thus: qHTS assay to identify aromatase inhibitors (AID 743083). Further: nearly all actives have a fitted effect of over 55% in size.
Experiment [12] has as its system thyroid hormone receptor (rat, GH3 cells). As to the kind of experiment: qHTS assay to identify small molecule agonists of the thyroid receptor (TR) signaling pathway (AID 743066; calls by dose curve).
Experiment [13] in a line: qHTS assay to identify small molecule antagonists of the thyroid receptor (TR) signaling pathway (AID 743065). Further: nearly all actives have a fitted effect of over 55% in size. Further: potency means the concentration at half of the fitted maximal effect. In short, it runs like this: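 Antagonism measured as loss of luciferase signal in GH3 cells stably carrying a TRE-luciferase reporter, co-treated with compound and T3 (1 nM final) for 23.5 h at 37 C. Viability was read in the same well by CellTiter-Fluor.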
The target in experiment [14] is Estrogen receptor (Homo sapiens) (UniProt P03372). The experiment can be described thus: qHTS assay to identify small molecule antagonists of the estrogen receptor alpha (ER-alpha) signaling pathway (AID 743069; active means well fitted curve in the direction sought with a large enough effect in the signal ratio in the repeat runs, not every such curve was filed as active; the % refers to the signal ratio). In short, it runs like this:
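ER-alpha-UAS-bla GripTite HEK293 line; 2% charcoal-stripped FBS overnight; plated, 4 hr 37C/5% CO2; cpd in DMSO + 17beta-estradiol, 18 hr 37C; LiveBLAzer B/G FRET substrate 2 hr RT; fluorescence intensity.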

Experiment [15] in a line: qHTS assay to identify small molecule antagonists of the thyroid receptor (TR) signaling pathway - cell viability counter screen (AID 743064). Further: nearly all actives have a fitted effect of over 50% in size. The procedure, abridged: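 Viability of T3-stimulated (1 nM final) GH3.TRE-Luc cells is measured by CellTiter-Fluor fluorescence after 23.5 h compound exposure at 37 °C plus 30 min reagent incubation.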
Experiment [16] concerns the target Androgen receptor (Homo sapiens) (UniProt P10275). As to the kind of experiment: qHTS assay to identify small molecule antagonists of the androgen receptor (AR) signaling pathway (AID 743035; active means well fitted inhibition curve with a large enough effect in the signal ratio in the repeat runs, not every such curve was filed as active; the % refers to the signal ratio). In short, it runs like this:
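Cell line: GeneBLAzer AR-UAS-bla GripTite (HEK293). Stimulus: R1881 added after compound. Exposure: 16 h, 37C, 5% CO2. Readout: LiveBLAzer B/G FRET fluorescence after 2 h at room temperature.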

Experiment [17] shares this target. The experiment can be described thus: qHTS assay to identify small molecule agonists of the androgen receptor (AR) signaling pathway (AID 743036; active means well fitted activation curve with a large enough effect in the signal ratio in the repeat runs, with a control signal flat, not every such curve was filed as active; the % refers to the signal ratio). The procedure, abridged: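 Screening used 2,000 AR-bla HEK293 cells per well, treated 16 h at 37C with test compounds in DMSO alongside positive and DMSO-only controls; beta-lactamase activity was then read by LiveBLAzer B/G FRET fluorescence after 2 h at room temperature.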

Experiment [18] shares this target. The experiment can be described thus: qHTS assay to identify small molecule agonists of the androgen receptor (AR) signaling pathway using the MDA cell line (AID 743040; further: nearly all actives have a fitted effect of over 20% in size). The procedure, abridged:
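Cells plated, 5 h at 37C/0% CO2; compound or DMSO pinned; 16 h at 37C; ONE-Glo added; luminescence measured after 30 min at room temperature. Reporter line: MDA-kb2 with MMTV-luciferase responsive to AR and GR.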

Experiment [19] shares this target. As to the kind of experiment: qHTS assay to identify small molecule antagonists of the androgen receptor (AR) signaling pathway using the MDA cell line (AID 743042; further: nearly all actives have a fitted effect of over 55% in size). The procedure, abridged: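 Antagonist mode: compounds plus R1881 agonist added to MDA-kb2 AR-luc cells, incubated 16 h at 37C. Luciferase reporter luminescence quantified, with multiplexed CellTiter-Fluor readout for cell viability.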

Sequence of Androgen receptor (Homo sapiens) (P10275 whole entry, looked up): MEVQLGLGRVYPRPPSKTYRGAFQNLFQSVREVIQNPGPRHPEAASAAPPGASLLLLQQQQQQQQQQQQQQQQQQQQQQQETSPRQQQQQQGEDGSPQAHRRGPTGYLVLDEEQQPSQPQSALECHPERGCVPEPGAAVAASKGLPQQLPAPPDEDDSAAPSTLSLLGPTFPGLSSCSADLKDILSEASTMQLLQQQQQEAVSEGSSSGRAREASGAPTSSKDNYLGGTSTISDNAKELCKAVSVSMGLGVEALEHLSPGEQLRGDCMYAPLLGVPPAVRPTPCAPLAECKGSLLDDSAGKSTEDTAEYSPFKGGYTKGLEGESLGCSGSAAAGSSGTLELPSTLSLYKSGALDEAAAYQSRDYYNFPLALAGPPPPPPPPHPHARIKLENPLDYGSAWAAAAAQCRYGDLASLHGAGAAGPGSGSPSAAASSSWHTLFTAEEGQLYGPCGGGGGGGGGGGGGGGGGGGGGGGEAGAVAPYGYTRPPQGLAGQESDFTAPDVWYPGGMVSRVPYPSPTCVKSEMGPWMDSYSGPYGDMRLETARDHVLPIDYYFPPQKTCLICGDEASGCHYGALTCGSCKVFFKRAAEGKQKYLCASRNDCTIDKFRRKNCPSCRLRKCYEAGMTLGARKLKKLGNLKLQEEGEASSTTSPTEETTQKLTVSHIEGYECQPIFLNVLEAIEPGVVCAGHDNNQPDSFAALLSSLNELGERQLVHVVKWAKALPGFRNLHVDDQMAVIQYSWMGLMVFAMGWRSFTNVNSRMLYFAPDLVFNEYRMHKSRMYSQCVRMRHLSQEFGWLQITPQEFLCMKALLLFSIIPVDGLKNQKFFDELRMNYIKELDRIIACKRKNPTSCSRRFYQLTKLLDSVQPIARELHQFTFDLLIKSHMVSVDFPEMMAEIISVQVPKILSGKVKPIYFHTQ
Sequence of Aromatase (Homo sapiens) (P11511 whole entry, looked up): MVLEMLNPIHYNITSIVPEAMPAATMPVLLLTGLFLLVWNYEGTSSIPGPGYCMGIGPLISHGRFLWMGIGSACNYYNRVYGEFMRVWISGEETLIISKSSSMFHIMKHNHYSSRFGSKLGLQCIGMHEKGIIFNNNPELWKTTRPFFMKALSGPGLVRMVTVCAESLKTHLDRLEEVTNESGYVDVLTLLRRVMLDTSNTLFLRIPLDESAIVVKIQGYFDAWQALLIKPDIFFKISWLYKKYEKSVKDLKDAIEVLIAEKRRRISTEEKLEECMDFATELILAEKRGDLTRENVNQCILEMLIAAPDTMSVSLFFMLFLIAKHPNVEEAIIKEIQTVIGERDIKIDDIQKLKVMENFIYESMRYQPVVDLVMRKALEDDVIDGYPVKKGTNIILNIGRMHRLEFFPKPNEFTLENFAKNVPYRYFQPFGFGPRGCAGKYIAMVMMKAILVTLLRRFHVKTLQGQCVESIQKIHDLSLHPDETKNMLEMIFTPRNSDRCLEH
Sequence of Estrogen receptor (Homo sapiens) (P03372 whole entry, looked up): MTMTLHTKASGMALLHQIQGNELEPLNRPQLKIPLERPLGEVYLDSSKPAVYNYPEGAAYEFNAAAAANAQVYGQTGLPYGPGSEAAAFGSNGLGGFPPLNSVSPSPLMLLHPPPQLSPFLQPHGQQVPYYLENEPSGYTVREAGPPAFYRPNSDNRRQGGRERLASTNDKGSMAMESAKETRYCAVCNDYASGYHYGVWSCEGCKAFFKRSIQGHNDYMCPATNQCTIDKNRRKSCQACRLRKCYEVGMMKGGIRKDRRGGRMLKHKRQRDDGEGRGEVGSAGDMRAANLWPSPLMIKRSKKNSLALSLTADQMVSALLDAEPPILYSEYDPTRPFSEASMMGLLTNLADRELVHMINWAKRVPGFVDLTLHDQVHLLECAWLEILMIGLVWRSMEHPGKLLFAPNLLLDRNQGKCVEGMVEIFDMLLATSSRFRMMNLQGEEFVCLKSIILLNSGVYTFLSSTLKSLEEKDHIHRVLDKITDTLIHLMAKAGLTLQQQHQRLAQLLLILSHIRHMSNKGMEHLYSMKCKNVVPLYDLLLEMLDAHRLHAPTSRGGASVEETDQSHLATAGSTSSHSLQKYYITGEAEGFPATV

For the molecule `N#C[C@@H]1C[C@@H]2C[C@@H]2N1C(=O)[C@@H](N)C12CC3CC(CC(O)(C3)C1)C2`, the Potency entry in experiment [1], in [2], in experiment [3], in [4], in [5] and in [6] was “inactive” in each case. For the same molecule, the Potency entry (in experiment [7]; in experiment [8]; in experiment [9]; in experiment [10]; in [11]; in the experiment with Aromatase (Homo sapiens)) was “inactive” each time.
For the molecule `CCCCCCOC(=O)C(C)C`, the Potency entry in experiment [1], in [2], in experiment [3], in experiment [4], in [5] and in experiment [7] was “inactive” throughout. For the same molecule, the Potency entry (in experiment [11]; with Aromatase (Homo sapiens)) was “inactive” each time. Moreover, the molecule was classed as inactive in experiment [12].
Take `CC(C)CCCCCCOC(=O)CCCCC(=O)OCCCCCCC(C)C`: the Potency entry in experiment [1], in experiment [2], in experiment [4], in experiment [5], in experiment [6] and in experiment [13] was “inactive” in each case. Besides, the Potency result in experiment [14], in experiment [7], in experiment [8], in experiment [9], in [10] and in [11] was “inactive” each time. In addition, the Potency result in the experiment with Aromatase (Homo sapiens) is “inactive”. In experiment [3], the Potency was 30.6 µM (active). The result in [12] was inactive.
Turning to `O=C(O)c1cccc(O)c1`, the Potency result in experiment [1], in experiment [2], in experiment [3], in experiment [4], in [5] and in experiment [6] was “inactive” in each case. Besides, the Potency entry in experiment [13], in [14], in [7], in experiment [8], in [9] and in experiment [10] was “inactive” throughout. For the same molecule, the Potency result (in experiment [11]; with Aromatase (Homo sapiens)) was “inactive” throughout. Besides, the result in [12] was inactive.
Turning to `O=S1OCCO1`, the Potency entry in [1], in experiment [2], in experiment [3], in experiment [4], in experiment [5] and in experiment [15] was “inactive” throughout. The Potency result in experiment [14], in [7], in [8], in [9], in experiment [10] and in experiment [11] was “inactive” in each case. For the same molecule, the Potency entry with Aromatase (Homo sapiens) is “inactive”. Further, the result in [12] was inactive.
Turning to `C=CC(C)(C)CC(=O)OC`, the Potency entry in experiment [1], in experiment [2], in experiment [3], in experiment [4], in experiment [5] and in experiment [15] was “inactive” in each case. In addition, the Potency result in [13], in experiment [7] and in experiment [11] was “inactive” in each case.
With `CCN(CC)CCNC(=O)c1ccc(NC(C)=O)cc1`, the Potency result in experiment [1], in [2], in [3], in [4], in experiment [16] and in experiment [17] was “inactive” throughout. For the same molecule, the Potency entry in experiment [18], in [6], in [19], in [15], in experiment [13] and in [14] was “inactive” throughout. Besides, the Potency entry (in experiment [7]; in experiment [8]; in experiment [9]; in experiment [10]; in [11]; in the experiment with Aromatase (Homo sapiens)) was “inactive” throughout. Moreover, the molecule was called inactive in experiment [12].
For `C[C@]12CCC(=O)C=C1C=C[C@@H]1[C@@H]2CC[C@@]2(C)[C@H]1CC[C@@]21CCC(=O)O1`, the Potency entry in [1], in [5], in [6], in experiment [15], in experiment [14] and in experiment [7] was “inactive” in each case. Further, the Potency result in experiment [8] and in experiment [11] was “inactive” in each case. The Potency in [2] is 16.8 µM (active); in [3], 23.7 µM (active); in experiment [4], 26.6 µM (active). For the same molecule, the molecule was classed as inactive in experiment [12].
For `Brc1cc(-c2ccc(Br)c(Br)c2Br)cc(Br)c1Br`, the Potency result in experiment [1], in experiment [2], in [3], in experiment [4], in experiment [5] and in experiment [6] was “inactive” throughout. Also, the Potency entry (in [7]; in experiment [8]; in experiment [9]; in experiment [10]; in experiment [11]; with Aromatase (Homo sapiens)) was “inactive” throughout. Besides, the Potency in [13] was 26.9 µM (active). Besides, the result in [12] was inactive.
